From publication PMC5540273 (PLoS ONE, 2017)

Legend:
Conditions in all cases: concentration: 1 μM, replicates: in singlicate; n = 1
LCK = test system: LCK
LIMK1 = test system: LIMK1
LIMK2 = test system: LIMK2
LKB1 = test system: T1, LKB1
T1 construct: gene STK11

LOK = test system: T2, LOK
T2 construct: gene STK10

LRRK2 = test system: LRRK2
LTK = test system: LTK
LYN = test system: LYN
LZK = test system: T3, LZK
T3 construct: gene MAP3K13

MAK = test system: MAK
MAP3K15 = test system: MAP3K15
MAP3K1 = test system: MAP3K1
MAP3K2 = test system: MAP3K2
MAP3K3 = test system: MAP3K3
MAP3K4 = test system: MAP3K4
MAP4K2 = test system: MAP4K2
MAP4K3 = test system: MAP4K3
MAP4K4 = test system: MAP4K4
MAP4K5 = test system: MAP4K5
MAPKAPK2 = test system: MAPKAPK2
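Further: KINOMEscan kinase panel screen.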

## COc1cccc(NC(=O)NC2CCN(c3ccnc(Nc4cc(OC)c(OC)c(OC)c4)n3)C2)c1 (stereo not shown) [GSK1379763]
LCK
  %Inh: 14%
LIMK1
  %Inh: 21%
LIMK2
  %Inh: 34%
LKB1
  %Inh: 2%
LOK
  %Inh: 43%
LRRK2
  %Inh: 0%
LTK
  %Inh: 62%
LYN
  %Inh: 0%
LZK
  %Inh: 25%
MAK
  %Inh: 23%
MAP3K15
  %Inh: 0%
MAP3K1
  %Inh: 80%
MAP3K2
  %Inh: 3%
MAP3K3
  %Inh: 0%
MAP3K4
  %Inh: 39%
MAP4K2
  %Inh: 0%
MAP4K3
  %Inh: 12%
MAP4K4
  %Inh: 56%
MAP4K5
  %Inh: 81%
MAPKAPK2
  %Inh: 0%

## Cc1ccc(C(=O)Nc2ccc(Nc3ccnc4cc(-c5nccs5)ccc34)cc2O)cc1.Cl [GW494702]
LCK
  %Inh: 86%
LIMK1
  %Inh: 26%
LIMK2
  %Inh: 0%
LKB1
  %Inh: 0%
LOK
  %Inh: 68%
LRRK2
  %Inh: 0%
LTK
  %Inh: 1%
LYN
  %Inh: 65%
LZK
  %Inh: 21%
MAK
  %Inh: 46%
MAP3K15
  %Inh: 16%
MAP3K1
  %Inh: 14%
MAP3K2
  %Inh: 0%
MAP3K3
  %Inh: 0%
MAP3K4
  %Inh: 19%
MAP4K2
  %Inh: 0%
MAP4K3
  %Inh: 0%
MAP4K4
  %Inh: 5%
MAP4K5
  %Inh: 71%
MAPKAPK2
  %Inh: 17%

## O=C(NC1CCN(c2ccnc(Nc3ccc(F)cc3)n2)C1)c1cc2ccccc2s1 (stereo not shown) [GSK1379716]
LCK
  %Inh: 32%
LIMK1
  %Inh: 0%
LIMK2
  %Inh: 0%
LKB1
  %Inh: 19%
LOK
  %Inh: 0%
LRRK2
  %Inh: 0%
LTK
  %Inh: 10%
LYN
  %Inh: 0%
LZK
  %Inh: 23%
MAK
  %Inh: 38%
MAP3K15
  %Inh: 0%
MAP3K1
  %Inh: 16%
MAP3K2
  %Inh: 12%
MAP3K3
  %Inh: 0%
MAP3K4
  %Inh: 0%
MAP4K2
  %Inh: 0%
MAP4K3
  %Inh: 0%
MAP4K4
  %Inh: 0%
MAP4K5
  %Inh: 0%
MAPKAPK2
  %Inh: 32%

## CSc1cccc2c(-c3ccncn3)c(-c3ccc(F)cc3)nn12 [GW514786]
LCK
  %Inh: 20%
LIMK1
  %Inh: 11%
LIMK2
  %Inh: 0%
LKB1
  %Inh: 0%
LOK
  %Inh: 0%
LRRK2
  %Inh: 34%
LTK
  %Inh: 0%
LYN
  %Inh: 0%
LZK
  %Inh: 20%
MAK
  %Inh: 0%
MAP3K15
  %Inh: 21%
MAP3K1
  %Inh: 14%
MAP3K2
  %Inh: 0%
MAP3K3
  %Inh: 0%
MAP3K4
  %Inh: 0%
MAP4K2
  %Inh: 0%
MAP4K3
  %Inh: 0%
MAP4K4
  %Inh: 2%
MAP4K5
  %Inh: 0%
MAPKAPK2
  %Inh: 67%

## CCc1ccc(-c2ccc3c(c2)-c2c(cnn2C)S(=O)(=O)N3C)cc1
LCK
  %Inh: 0%
LIMK1
  %Inh: 0%
LIMK2
  %Inh: 0%
LKB1
  %Inh: 29%
LOK
  %Inh: 16%
LRRK2
  %Inh: 1%
LTK
  %Inh: 3%
LYN
  %Inh: 0%
LZK
  %Inh: 14%
MAK
  %Inh: 14%
MAP3K15
  %Inh: 0%
MAP3K1
  %Inh: 34%
MAP3K2
  %Inh: 0%
MAP3K3
  %Inh: 0%
MAP3K4
  %Inh: 23%
MAP4K2
  %Inh: 0%
MAP4K3
  %Inh: 3%
MAP4K4
  %Inh: 0%
MAP4K5
  %Inh: 1%
MAPKAPK2
  %Inh: 13%
